The text below walks through data of PubChem BioAssay (NCATS).

Inconclusive results are not listed. More than one record can exist for a structure, and the calls need not agree. Active and inactive are the calls of the source. Unless noted, calls follow the shape of the dose curve; as a rule, active = well fitted curve in the direction sought with a large enough effect; inconclusive = small, poorly fitted or top-dose-only effect, or another doubt; inactive = no such curve, though single readings can be large; an effect the other way counts as inactive or inconclusive.

Assay [1] is described as follows: Confirmation and Secondary Assay for Modulators of Hemoglobin Beta Chain Splicing at IVS2 654 locus (AID 910).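 Also: per-well total GFP intensity by laser scanning cytometry after 2-day treatment; % of control where 0% means no effect.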 A digest of the protocol:
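HeLa cells stably carrying EGFP interrupted by mutant beta-globin IVS2-654 intron (CMV-driven) were treated with compound for 2 days at 37C; corrected splicing was scored as total peak GFP intensity per well (488 nm excitation, 500-520 nm emission).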

Assay [2] in a line: Cell Viability - LYMP2-001 (AID 921). Also: nearly all actives have a fitted effect of over 70% in size. Also: potency is read from the fitted curve at half-maximal effect. Summed up:
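Steps: seed 2500 lymphoblastoid cells/well; 5 hr, 37 C; add compound; 24 hr, 37 C; CellTiter-Glo reagent, 30 min room temperature; read luminescence. Concentration-response modeled by Hill equation for AC50.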

A short description of assay [3]: Confirmation and Secondary Assay for Modulators of Hemoglobin Beta Chain Splicing at IVS2 705 locus (AID 930).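 Also: HeLa cells stably expressing the EGFP-705 splicing reporter; series mostly up to about 46 µM; % of control where 0% means no effect.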 A digest of the protocol: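 Assay measures total GFP intensity per well in HeLa EGFP-705 cells after 2 days with compound; mis-splicing normally truncates EGFP, so fluorescence indicates corrected splicing.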
Assay [4] is described as follows: MultiTox-Fluor Cytotoxicity Assay - LYMP1-001 - Dead Cells (AID 946).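 Also: cells exposed to compound for 16 h; 0% = DMSO and 100% = tetraoctylammonium bromide.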 Summed up: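 LYMP1-001 lymphoblastoid cells (2500/well) treated 16 h at 37 C. Dead-cell protease cleavage of bis-AAF-R110 read at Ex/Em 485/520. Normalized to DMSO and 15 uM tetraoctylammonium bromide; AC50 from Hill fits.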
A short description of assay [5]: qHTS Assay for Identification of Small Molecule Agonists for Thrombopoietin (TPO) Signaling Pathway (AID 917). Also: % is scaled to controls: 0 for no effect and ±100 for the full control effect. A digest of the protocol: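 Cell-based luciferase reporter screen. Mouse Ba/F3 line stably expressing human TPO receptor; IL-3 removed overnight before plating. Co-treatment with compound and EC50 TPO (26 pM), 24 hrs at 37 C, then luminescence.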
For orientation: Quantitative high-throughput screening tests each substance at several concentrations.

In assay [6] the target is Muscarinic acetylcholine receptor M1 (Rattus norvegicus) (UniProt P08482). The assay can be described thus: qHTS Assay for Antagonists of Acetylcholine Muscarinic M1 Receptor: Kinetic Measurement of Intracellular Calcium Response (AID 943). Also: nearly all actives have a fitted effect of over 75% in size. Also: potency is read from the fitted curve at half-maximal effect. A digest of the protocol: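 Antagonism measured as reduction of carbachol-evoked (EC80, 100 nM final) calcium flux in rat M1-CHO cells after 10 min compound exposure. Fluo-4 signal read kinetically; ratio of maximal to basal fluorescence.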

For assay [7] the target is unchanged. The assay can be described thus: qHTS Assay for Antagonists of Acetylcholine Muscarinic M1 Receptor: Measurement of IP-One Response (AID 944). Also: nearly all actives have a fitted effect of over 75% in size. Also: potency is read from the fitted curve at half-maximal effect. A digest of the protocol: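 IP1 accumulation measured via TR-FRET between d2-IP1 and Eu-cryptate anti-IP1 antibody after carbachol (200 nM, EC80) stimulation for 30 min; rat M1-transfected CHO cells received compound 10 min before agonist.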

In assay [8] the target is Pyruvate kinase (Leishmania mexicana) (UniProt Q27686). The assay can be described thus: qHTS Validation Assay for Inhibitors of Leishmania Mexicana Pyruvate Kinase (AID 945).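 Also: 0% = DMSO only neutral control wells.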 A digest of the protocol:
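Pyruvate kinase activity of E451W LmPYK (0.2 nM) was followed as ATP output after 1 h at room temperature with 0.5 mM PEP and 0.1 mM ADP, detected by PKLight luminescence.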

A short description of assay [9]: qHTS Assay for Identification of Small Molecule Agonists for Hypoxia Response Element Signaling Pathway (AID 914; active = well fitted activation curve with a large enough effect in the signal ratio, with a control signal flat, not every such curve was filed as active; the % refers to the signal ratio; also: % of control where 0% means no effect). Conditions: ME-180 (cervical carcinoma) HRE-bla reporter, beta-lactamase ratio, CoCl2, 17 h; stronger effect = higher value. Summed up:
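Compounds in a titration series were added to ME-180 reporter cells alongside an EC50 level of CoCl2. After 17 hours, beta-lactamase activity was read as the 460nm/530nm emission ratio of CCF4, giving AC50 values.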

Assay [10] can be described thus: qHTS Assay for Identification of Small Molecule Antagonists for Thrombopoietin (TPO) Signaling Pathway (AID 918). Also: potency is read from the fitted curve at half-maximal effect; nearly all actives have a fitted effect of over 60% in size. To be noted: TPO-dependent cell signaling reporter, antagonist mode. Summed up:
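Inhibition read as reduced luciferase luminescence after 24 h at 37 C in IL-3-deprived Ba/F3 cells carrying human TPO receptor and GPIIb-promoter reporter, stimulated with 26 pM TPO (final, its EC50) alongside compound.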

Chain of Muscarinic acetylcholine receptor M1 (Rattus norvegicus) (P08482 whole entry, looked up): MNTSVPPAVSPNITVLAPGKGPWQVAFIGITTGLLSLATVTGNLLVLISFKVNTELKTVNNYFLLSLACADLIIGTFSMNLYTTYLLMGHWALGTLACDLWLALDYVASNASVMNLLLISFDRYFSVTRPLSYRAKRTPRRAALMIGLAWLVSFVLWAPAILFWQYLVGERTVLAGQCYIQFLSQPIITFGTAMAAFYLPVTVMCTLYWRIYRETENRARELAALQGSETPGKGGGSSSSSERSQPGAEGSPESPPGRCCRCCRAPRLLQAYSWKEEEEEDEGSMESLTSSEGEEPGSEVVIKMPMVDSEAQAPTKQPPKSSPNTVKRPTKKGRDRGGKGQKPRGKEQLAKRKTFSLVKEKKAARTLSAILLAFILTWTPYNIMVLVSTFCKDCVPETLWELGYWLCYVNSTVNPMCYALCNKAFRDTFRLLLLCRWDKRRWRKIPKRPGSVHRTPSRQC
Chain of Pyruvate kinase (Leishmania mexicana) (Q27686 2-499 E452W): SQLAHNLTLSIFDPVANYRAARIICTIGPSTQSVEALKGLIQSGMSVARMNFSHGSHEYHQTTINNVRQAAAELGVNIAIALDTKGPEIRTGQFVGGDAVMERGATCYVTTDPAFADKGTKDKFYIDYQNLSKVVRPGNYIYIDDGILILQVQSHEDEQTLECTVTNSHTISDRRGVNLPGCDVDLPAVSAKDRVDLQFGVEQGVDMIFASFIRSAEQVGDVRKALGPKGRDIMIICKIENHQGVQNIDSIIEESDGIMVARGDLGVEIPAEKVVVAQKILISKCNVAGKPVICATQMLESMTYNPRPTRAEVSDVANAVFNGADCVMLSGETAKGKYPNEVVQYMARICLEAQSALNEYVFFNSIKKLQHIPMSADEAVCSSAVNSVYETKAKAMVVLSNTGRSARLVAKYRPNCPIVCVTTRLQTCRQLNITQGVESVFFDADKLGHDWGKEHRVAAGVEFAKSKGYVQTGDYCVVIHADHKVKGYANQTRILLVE

Turning to `O=C1CCO1`, the call in [1] and in assay [3] was inactive. Also, the Potency entry in [2] and in assay [4] was “inactive” throughout.

In the case of `CCCN(CCC)[C@@H]1CCc2cccc(O)c2C1`, the Potency entry in [5] and in assay [8] was “inactive” each time. In addition, the Potency in assay [6] was 3.98 µM (active) and inactive; in assay [7] it was 7.08 µM (active) and inactive.

For `C[N+](C)(C)CC#CCN1CCCC1=O`, the Potency entry in [5], in [6], in assay [7] and in assay [8] was “inactive” throughout.

In the case of `COc1ccc(OC)c(C(O)C(C)N)c1` (stereo unspecified), the outcome in assay [1] and in assay [3] was inactive.

Turning to `N#CCCN`, the activation in [9] is 19.4% (inactive). Moreover, the Potency result in assay [5], in assay [6], in [7] and in [8] was “inactive” each time.

Take `Cc1sc2ccccc2c1CC1=NCCN1`: the Potency result in assay [5], in assay [6], in [7] and in [8] was “inactive” each time.

As for `ClC1C(Cl)C(Cl)C(Cl)C(Cl)C1Cl` (stereo unspecified), the result in assay [1] and in [3] was inactive.

On to `CC(N)Cc1ccc(O)cc1` (stereo unspecified), for which the call in [1] and in assay [3] was inactive.

For the compound `C[N+](C)(C)CCOC(=O)CBr`, in assay [9], the activation was 16.2% (inactive). Further, the Potency entry in [5], in [7] and in assay [8] was “inactive” in each case.

For `C[N+](C)(C)CC#CCOC(=O)Nc1cccc(Cl)c1`, the Potency result in assay [5], in [6], in assay [7] and in assay [8] was “inactive” each time.

In the case of `CP(=O)(O)C1=CCNCC1`, the Potency result in assay [5], in assay [6], in [7] and in [8] was “inactive” each time.

On to `C[C@@H]1[C@@H]2Cc3ccc(O)cc3[C@@]1(C)CCN2CC1CC1`, for which the Potency entry in [5] and in assay [8] was “inactive” in each case. The results for the Potency in assay [6] and in [7] were 14.1 µM (active) and 15.8 µM (active), respectively.

With `C=CCC1(C(C)CCC)C(=O)N=C(S)NC1=O` (stereo unspecified), the result in assay [1] and in assay [3] was inactive.

Regarding `Cc1[nH]c2ccc(O)cc2c1CCN`, the Potency result in [5], in [6], in assay [7] and in assay [8] was “inactive” throughout.

Consider `NC(Cc1ccc(N(CCCl)CCCl)cc1)C(=O)O` (stereo unspecified), for which the result in assay [1] and in assay [3] was inactive.

Turning to `COc1ccc2[nH]cc(CCN)c2c1`, the call in [1] and in assay [3] was inactive. Besides, the Potency entry in assay [5], in [6], in assay [7] and in assay [8] was “inactive” each time.

In the case of `[N-]=[N+]=CC(=O)OCC(N)C(=O)O` (stereo unspecified), the compound was classed as inactive in assay [1] and in assay [3].

Regarding `COc1ccc2c(c1OC)C(=O)OC2C1c2cc3c(cc2CCN1C)OCO3` (stereo unspecified), the compound was classed as inactive in assay [1] and in assay [3]. The Potency result in [2] and in assay [4] was “inactive” each time.

As to `NC(=O)c1cc(N2CC2)c([N+](=O)[O-])cc1[N+](=O)[O-]`, the Potency entry in assay [5], in [6], in assay [7] and in assay [8] was “inactive” throughout.

Consider `OC1CCCCC1N1CCC(c2ccccc2)CC1` (stereo unspecified), for which the call in [1] and in assay [3] was inactive.

Consider `Clc1ccc(Cl)cc1`, for which the compound was called inactive in assay [1] and in assay [3].

Take `O=[N+]([O-])c1ccc2nc(N3CCNCC3)ccc2c1`: the activation in assay [9] is -10.4% (inactive). Further, the Potency result in [7] and in assay [8] was “inactive” in each case.

Take `[Cl-].[Cl-].[Hg+2]`: the outcome in [1] and in assay [3] was inactive. Also, the Potency in assay [2] is 0.794 µM (active).

With `CCCN(CCC)[C@H]1CCc2c(F)ccc(O)c2C1`, the Potency entry in assay [5] and in assay [8] was “inactive” each time. For the same compound, the figures for the Potency in assay [6] and in assay [7] were 6.31 µM (active) and 8.91 µM (active), respectively.

`Clc1cc(I)cc(Cl)c1NC1=NCCN1`: the Potency result in [5], in [7] and in assay [8] was “inactive” throughout. In addition, the Potency in assay [6] is 15.8 µM (active).

As for `OCc1cnc[nH]1`, the Potency entry in assay [5], in assay [6], in [7] and in [8] was “inactive” throughout.

With `C[CH2][Hg][S]c1ccccc1C(=O)O`, the compound was classed as inactive in assay [1] and in [3].

Take `O=[N+]([O-])c1cc(O)c(O)c([N+](=O)[O-])c1`: the compound was called inactive in [1] and in [3]. In addition, the Potency entry in assay [5], in [6], in assay [7] and in assay [8] was “inactive” in each case.

As to `Nc1ccc(CCN2CCN(c3cccc(C(F)(F)F)c3)CC2)cc1`, the activation in assay [9] is -27.7% (inactive). The Potency in assay [6] was 11.2 µM (active). For the same compound, the Potency result in assay [8] is “inactive”.

In the case of `CN1C2CCC1CC(OC(c1ccccc1)c1ccccc1N)C2` (stereo unspecified), the compound was called inactive in assay [1] and in [3].

For `NCCCP(=O)(O)O`, in assay [9], the activation is -8.81% (inactive). In addition, the Potency entry in [5], in assay [6] and in assay [8] was “inactive” in each case.

Take `CCCC(C)C1(CC)C(=O)NC(=O)NC1=O` (stereo unspecified): the result in assay [1] and in [3] was inactive.

Turning to `CNC(=O)OCC[N+](C)(C)C`, the Potency result in [5], in [6], in assay [7] and in [8] was “inactive” throughout.

Consider `NCCc1ccc(S(=O)(=O)F)cc1`, for which the Potency entry in assay [5], in assay [7] and in assay [8] was “inactive” throughout.

As to `CC(C)(C)c1cc(C=C(C#N)C#N)cc(C(C)(C)C)c1O`, the values for the Potency in assay [10] and in [7] were 1.58 µM (active) and 1.41 µM (active), respectively. Further, in assay [8], the Potency result was “inactive”.

As for `CN1CCc2cc(O)cc3c2[C@H]1Cc1ccc(O)c(O)c1-3`, in assay [10], the Potency was 10 µM (active). Also, the Potency result in assay [8] is “inactive”.

As for `NC(N)=NOCC[C@H](N)C(=O)O`, the Potency result in [5], in assay [7] and in [8] was “inactive” throughout.

As for `O=P(O)(O)C(Cl)(Cl)P(=O)(O)O`, the Potency result in assay [5], in assay [6], in assay [7] and in assay [8] was “inactive” each time.

Consider `NC(=O)CI`, for which the Potency in assay [10] is 3.16 µM (active). Further, the Potency result in assay [6] and in assay [8] was “inactive” each time.

Regarding `CC(=O)NBr`, the Potency entry in assay [5], in assay [7] and in assay [8] was “inactive” in each case.

With `CCCN(CCC)CCc1ccc(O)c(O)c1`, the Potency entry in [5], in assay [7] and in assay [8] was “inactive” each time.
